Data from the supplement of paper PMC10849652.
About 7,900 targets were measured; listed, in parts, are those with a hit and a random draw of the rest. About 0.6% of all pairs of compound and target were hits.

compound: CCCS(=O)(=O)Nc1ccc(F)c(C(=O)c2c[nH]c3ncc(Cl)cc23)c1F; experiment: log2 fold change, soluble protein after heating vs DMSO (PISA); higher = thermal stabilisation; K562 cells, 10 uM, 30 min; active = over 0.2 and 3.5 SD of the protein, either way, in both replicates (recomputed)
In short: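 K562 cells at 2×10^6 cells/mL were given 10 μM compound for 30 min. Aliquots then went through 3 min of heating across 48°C-58°C, were pooled, and were extracted in PBS with 0.5% NP-40 at 4°C, and the supernatant after 21,000xg for 90 min was quantified by TMTpro 16plex LC-MS/MS with channel sums equalised. Thermal stability relative to control samples, from duplicates, is given as log2 fold change.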

UniProt Q9BRQ8, sequence (Q9BRQ8 whole entry, looked up): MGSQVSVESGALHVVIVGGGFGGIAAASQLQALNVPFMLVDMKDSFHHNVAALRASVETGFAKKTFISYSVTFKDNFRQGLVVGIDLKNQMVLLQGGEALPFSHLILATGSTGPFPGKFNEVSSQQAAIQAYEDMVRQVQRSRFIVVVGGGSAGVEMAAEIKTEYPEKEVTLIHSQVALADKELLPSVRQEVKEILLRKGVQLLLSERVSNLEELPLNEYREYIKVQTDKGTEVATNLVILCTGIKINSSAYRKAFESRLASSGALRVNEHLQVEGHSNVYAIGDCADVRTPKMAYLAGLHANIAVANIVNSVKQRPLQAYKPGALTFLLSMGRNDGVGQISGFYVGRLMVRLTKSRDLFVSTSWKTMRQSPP
UniProt Q8WV93, sequence (Q8WV93 whole entry, looked up): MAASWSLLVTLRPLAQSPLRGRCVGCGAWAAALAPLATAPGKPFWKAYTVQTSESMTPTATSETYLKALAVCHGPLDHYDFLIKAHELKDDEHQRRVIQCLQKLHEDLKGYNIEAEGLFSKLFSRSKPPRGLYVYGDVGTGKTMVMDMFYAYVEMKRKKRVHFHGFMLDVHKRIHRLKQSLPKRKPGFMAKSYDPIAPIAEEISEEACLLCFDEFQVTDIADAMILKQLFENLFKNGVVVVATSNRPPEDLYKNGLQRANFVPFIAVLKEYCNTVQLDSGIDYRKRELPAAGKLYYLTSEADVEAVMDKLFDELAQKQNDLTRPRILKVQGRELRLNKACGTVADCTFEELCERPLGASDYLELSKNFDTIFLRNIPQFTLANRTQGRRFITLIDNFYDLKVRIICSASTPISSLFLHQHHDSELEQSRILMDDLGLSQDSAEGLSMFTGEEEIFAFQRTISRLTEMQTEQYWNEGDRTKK
UniProt P05091, sequence (P05091 whole entry, looked up): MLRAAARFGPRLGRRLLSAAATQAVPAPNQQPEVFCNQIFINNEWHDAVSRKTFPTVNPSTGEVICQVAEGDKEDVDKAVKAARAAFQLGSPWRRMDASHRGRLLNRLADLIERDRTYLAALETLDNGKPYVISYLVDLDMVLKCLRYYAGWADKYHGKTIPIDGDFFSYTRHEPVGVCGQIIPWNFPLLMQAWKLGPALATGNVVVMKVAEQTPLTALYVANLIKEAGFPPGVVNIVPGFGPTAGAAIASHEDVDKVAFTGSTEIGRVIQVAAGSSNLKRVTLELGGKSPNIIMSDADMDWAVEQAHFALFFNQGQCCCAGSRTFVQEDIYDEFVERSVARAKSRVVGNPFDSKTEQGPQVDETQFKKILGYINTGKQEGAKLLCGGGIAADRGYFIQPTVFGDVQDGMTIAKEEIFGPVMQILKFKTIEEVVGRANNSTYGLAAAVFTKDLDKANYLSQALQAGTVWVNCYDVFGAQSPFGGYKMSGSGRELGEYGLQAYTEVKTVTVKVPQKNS
UniProt P08758, sequence (P08758 whole entry, looked up): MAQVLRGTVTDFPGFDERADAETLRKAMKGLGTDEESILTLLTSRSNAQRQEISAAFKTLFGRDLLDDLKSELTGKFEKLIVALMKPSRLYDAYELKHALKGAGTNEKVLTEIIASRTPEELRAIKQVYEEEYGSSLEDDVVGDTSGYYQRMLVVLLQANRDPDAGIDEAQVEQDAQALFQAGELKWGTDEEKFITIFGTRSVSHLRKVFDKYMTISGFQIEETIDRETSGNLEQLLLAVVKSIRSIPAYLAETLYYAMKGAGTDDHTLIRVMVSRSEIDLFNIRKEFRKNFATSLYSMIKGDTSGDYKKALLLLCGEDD
UniProt Q9NWX5, sequence (Q9NWX5 whole entry, looked up): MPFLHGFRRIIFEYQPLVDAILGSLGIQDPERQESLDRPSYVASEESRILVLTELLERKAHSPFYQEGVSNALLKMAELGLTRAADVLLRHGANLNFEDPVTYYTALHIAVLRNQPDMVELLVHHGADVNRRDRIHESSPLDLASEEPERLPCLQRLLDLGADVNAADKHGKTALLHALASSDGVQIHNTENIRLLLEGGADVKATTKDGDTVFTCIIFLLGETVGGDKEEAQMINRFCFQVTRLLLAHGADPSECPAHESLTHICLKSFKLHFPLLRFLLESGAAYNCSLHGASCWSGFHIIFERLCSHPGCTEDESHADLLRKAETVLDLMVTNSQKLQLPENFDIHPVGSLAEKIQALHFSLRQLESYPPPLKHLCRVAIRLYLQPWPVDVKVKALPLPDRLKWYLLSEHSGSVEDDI
UniProt Q9H0E9, sequence (Q9H0E9 whole entry, looked up): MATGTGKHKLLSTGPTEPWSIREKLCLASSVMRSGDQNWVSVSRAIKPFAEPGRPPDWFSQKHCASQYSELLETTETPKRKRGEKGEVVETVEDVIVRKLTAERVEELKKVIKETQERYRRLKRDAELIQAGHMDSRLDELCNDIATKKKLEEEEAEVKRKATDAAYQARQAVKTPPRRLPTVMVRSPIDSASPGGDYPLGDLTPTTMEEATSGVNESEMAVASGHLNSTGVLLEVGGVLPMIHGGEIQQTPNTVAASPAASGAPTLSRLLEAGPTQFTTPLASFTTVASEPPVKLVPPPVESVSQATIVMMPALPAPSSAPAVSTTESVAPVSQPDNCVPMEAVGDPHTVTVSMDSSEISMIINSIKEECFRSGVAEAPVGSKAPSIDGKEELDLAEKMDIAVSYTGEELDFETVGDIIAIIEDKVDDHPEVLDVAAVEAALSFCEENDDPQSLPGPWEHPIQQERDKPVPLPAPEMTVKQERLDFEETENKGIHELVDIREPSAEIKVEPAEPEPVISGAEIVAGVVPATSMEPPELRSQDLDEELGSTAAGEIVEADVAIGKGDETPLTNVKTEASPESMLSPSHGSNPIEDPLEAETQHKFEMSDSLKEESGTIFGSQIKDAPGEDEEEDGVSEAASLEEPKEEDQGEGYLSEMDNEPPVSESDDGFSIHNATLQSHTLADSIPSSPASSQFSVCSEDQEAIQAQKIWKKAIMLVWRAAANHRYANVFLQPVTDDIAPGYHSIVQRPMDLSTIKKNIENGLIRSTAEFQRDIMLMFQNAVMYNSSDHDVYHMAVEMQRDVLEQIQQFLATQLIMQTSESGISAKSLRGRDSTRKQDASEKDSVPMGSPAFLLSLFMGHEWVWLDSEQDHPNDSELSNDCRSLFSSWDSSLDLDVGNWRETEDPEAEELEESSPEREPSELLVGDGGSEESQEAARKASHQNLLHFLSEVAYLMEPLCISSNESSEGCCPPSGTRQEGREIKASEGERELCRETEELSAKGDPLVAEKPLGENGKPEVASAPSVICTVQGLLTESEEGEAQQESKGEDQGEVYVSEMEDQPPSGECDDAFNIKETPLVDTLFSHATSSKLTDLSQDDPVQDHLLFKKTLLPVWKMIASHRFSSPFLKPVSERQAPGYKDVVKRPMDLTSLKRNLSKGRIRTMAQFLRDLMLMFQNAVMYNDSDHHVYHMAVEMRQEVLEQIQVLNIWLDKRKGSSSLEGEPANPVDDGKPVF
UniProt Q9BX63, sequence (Q9BX63 whole entry, looked up): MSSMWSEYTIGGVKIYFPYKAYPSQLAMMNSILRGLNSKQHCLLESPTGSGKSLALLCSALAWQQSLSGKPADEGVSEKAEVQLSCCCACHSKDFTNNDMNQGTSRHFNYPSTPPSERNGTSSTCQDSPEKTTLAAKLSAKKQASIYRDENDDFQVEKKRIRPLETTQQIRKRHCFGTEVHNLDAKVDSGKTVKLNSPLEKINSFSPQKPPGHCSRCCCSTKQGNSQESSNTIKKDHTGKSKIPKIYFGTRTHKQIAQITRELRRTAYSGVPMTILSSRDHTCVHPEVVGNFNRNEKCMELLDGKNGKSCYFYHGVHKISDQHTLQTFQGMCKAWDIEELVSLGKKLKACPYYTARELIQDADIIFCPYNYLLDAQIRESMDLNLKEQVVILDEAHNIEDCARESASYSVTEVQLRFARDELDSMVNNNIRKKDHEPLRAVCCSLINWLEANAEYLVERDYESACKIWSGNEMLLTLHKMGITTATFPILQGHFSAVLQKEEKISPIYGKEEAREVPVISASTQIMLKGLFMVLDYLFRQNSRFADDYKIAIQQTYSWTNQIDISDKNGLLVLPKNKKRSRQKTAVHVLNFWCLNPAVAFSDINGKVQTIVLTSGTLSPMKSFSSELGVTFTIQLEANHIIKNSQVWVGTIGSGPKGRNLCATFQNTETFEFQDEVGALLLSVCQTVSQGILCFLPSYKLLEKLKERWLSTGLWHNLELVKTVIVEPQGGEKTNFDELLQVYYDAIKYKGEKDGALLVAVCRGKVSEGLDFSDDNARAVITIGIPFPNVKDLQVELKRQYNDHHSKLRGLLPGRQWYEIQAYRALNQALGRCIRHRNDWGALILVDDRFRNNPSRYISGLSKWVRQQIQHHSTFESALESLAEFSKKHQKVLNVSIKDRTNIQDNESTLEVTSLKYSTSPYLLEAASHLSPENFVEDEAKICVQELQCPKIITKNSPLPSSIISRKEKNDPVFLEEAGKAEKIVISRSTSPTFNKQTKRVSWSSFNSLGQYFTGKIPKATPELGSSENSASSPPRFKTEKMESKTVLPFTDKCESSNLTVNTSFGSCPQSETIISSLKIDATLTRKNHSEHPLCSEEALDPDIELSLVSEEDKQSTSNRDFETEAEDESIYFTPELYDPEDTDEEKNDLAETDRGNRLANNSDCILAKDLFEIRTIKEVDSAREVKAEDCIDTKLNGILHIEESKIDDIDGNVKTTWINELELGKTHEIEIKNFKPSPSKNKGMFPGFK
UniProt P17707, sequence (P17707 whole entry, looked up): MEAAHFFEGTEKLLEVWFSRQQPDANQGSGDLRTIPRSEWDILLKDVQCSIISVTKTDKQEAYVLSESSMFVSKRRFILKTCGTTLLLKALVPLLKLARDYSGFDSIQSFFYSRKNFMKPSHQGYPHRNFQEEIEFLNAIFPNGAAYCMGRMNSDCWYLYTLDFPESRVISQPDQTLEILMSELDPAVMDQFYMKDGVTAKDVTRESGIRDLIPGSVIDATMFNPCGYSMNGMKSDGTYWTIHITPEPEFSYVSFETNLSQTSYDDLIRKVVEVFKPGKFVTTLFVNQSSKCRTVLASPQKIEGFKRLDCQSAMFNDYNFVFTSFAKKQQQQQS

log2 fold change, inactive:
ABHD17A isoform 2 (UniProt Q96GS6) -0.032, AASDH (UniProt Q4L235) 0.103, ARFGAP2 (UniProt Q8N6H7) 0.033, ACTBL2 (UniProt Q562R1) -0.41, AMD1 (UniProt P17707) 0.041, BRD4 (UniProt O60885) -0.003, ADPRH (UniProt P54922) -0.037, BDH2 (UniProt Q9BUT1) -0.077, ANXA5 (UniProt P08758) 0.071, BTBD6 (UniProt Q96KE9) 0.007, BYSL (UniProt Q13895) 0.032, ALDH2 isoform 2 (UniProt P05091) -0.141, ARRDC1 (UniProt Q8N5I2) 0.039, BRIP1 (UniProt Q9BX63) 0.045, ADAM15 (UniProt Q13444) 0.007, ABCA3 (UniProt Q99758) -0.112, AFG1L (UniProt Q8WV93) 0.041, BRD8 isoform 2 (UniProt Q9H0E9) 0.06, ASS1 (UniProt P00966) 0.003, APOBEC3G (UniProt Q9HC16) -0.083, ATF7 isoform 6 (UniProt P17544) 0.239, AIFM2 (UniProt Q9BRQ8) -0.026, ASB6 (UniProt Q9NWX5) 0.108
